Some structures have more than one record in an assay (separate samples or runs), and their calls can disagree. Calls of active or inactive are those of the source. How the source made its calls: active means hit-call score of the fitted dose curve at least 0.9, where 1 is the maximum; inactive means score below 0.9.
Each compound was assayed against Signal transducer and activator of transcription 3 (Homo sapiens) (UniProt P40763) (assay: ATG_STAT3_CIS: Attagene CIS-FACTORIAL HepG2 Assay for human Signal Transducer and Activator of Transcription 3 (STAT3) (AID 2282963)). Details: HepG2, Attagene cis-factorial STAT3 reporter transcription; actives raise or lower the signal.
Method: ATG_CIS is a cell-based, multiplexed-readout assay that uses HepG2, a human liver cell line, with measurements taken at 24 hours after chemical dosing in a 24-well plate.ATG_STAT3_CIS is one of 52 assay component(s) measured or calculated from the ATG_CIS assay. It is designed to make measurements of mRNA induction, a form of inducible reporter, as detected with fluorescence intensity signals by Reverse transcription polymerase chain reaction (RT-PCR) and Capillary electrophoresis technology.Data from the assay component ATG_STAT3_CIS was analyzed into 1 assay endpoint. This assay endpoint, ATG_STAT3_CIS, was analyzed with bidirectional fitting relative to DMSO as the negative control and baseline of activity. Using a type of inducible reporter, measures of mRNA for gain or loss-of-signal activity can be used to understand the reporter gene at the transcription factor-level as they relate to the gene STAT3. Furthermore, this assay endpoint can be referred to as a primary readout, because this assay has produced multiple assay endpoints where this one serves a reporter gene function. To generalize the intended target to other relatable targets, this assay endpoint is annotated to the dna binding intended target family, where the subfamily is stat protein.
Human liver HepG2 cells are transiently transfected with multiple reporter transcription units (MRTUs) in 6-well plates using FuGene 6 reagent (Roche; 3 ml FuGene/1 mg DNA). The MRTU constructs are regulated by a cis-regulating element (promoter). […] A major difference between the CIS and TRANS system is that in CIS activities of endogenous TFs are measured, whereas the TRANS assay evaluates changes in activities of exogenous, chimeric NR-Gal4 proteins. […] At the end of 24 hour incubation, total RNA was isolated using TriZol reagent (Invitrogen). The isolated RNA is then reverse-transcribed using oligo(dT) primer and Mo-MLV reverse transcriptase (Invitrogen) with DNAse I (Ambion) treatment for 30 min. The one-tenth of the produced cDNA was amplified by PCR using Taq DNA polymerase (Invitrogen) and two reporter sequence-specific primers. The PCR products were fluorescently labeled by primer extension with 6-arboxyfluorescein (6-FAM) 5'-labeled reporter sequence-specific primer (2 min at 95 C, 20 s at 68 C and 10 min at 72 C) and these products were digested with 5U of HpaI (New England Biolabs) for 2h at 37 C. The fragments were purified using Qiaquick PCR columns (Qiagen), analyzed on an ABI 3130xL genetic analyzer (Applied Biosystems) with peak positions identified by using a set of X-rhodamine (ROX)-labeled MapMarker1000 molecular weight standards (BioVentures). The raw capillary electrophoresis data was processed using Attagraph software (Attagene).

Sequence of Signal transducer and activator of transcription 3 (Homo sapiens) (P40763 whole entry, looked up): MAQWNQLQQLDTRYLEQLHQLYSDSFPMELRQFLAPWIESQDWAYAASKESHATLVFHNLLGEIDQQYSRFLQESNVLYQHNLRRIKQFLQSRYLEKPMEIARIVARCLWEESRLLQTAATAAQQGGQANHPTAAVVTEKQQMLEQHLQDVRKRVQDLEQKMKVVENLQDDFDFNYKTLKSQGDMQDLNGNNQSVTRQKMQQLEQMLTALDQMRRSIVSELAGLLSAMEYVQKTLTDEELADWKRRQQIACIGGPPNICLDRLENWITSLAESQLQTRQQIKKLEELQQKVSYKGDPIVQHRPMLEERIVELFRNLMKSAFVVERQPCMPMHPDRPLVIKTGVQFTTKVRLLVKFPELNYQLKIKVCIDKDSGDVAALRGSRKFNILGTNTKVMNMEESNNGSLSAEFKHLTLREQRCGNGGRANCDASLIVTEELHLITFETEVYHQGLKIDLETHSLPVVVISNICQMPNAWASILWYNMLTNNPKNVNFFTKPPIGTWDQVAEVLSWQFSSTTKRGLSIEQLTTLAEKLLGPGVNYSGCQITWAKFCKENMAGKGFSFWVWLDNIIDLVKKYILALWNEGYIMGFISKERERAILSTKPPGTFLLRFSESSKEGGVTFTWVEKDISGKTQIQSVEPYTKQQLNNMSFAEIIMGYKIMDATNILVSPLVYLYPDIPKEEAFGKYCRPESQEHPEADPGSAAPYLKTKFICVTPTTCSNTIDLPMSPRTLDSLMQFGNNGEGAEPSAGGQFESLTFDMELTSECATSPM

SMILES | outcome | AC50
COC(OC(C)=O)c1ccccc1 (stereo not given) | inactive | –
C=CC(F)(F)C(F)(F)C(F)(F)C(F)(F)C(F)(F)C(F)(F)C(F)(F)C(F)(F)C=C | inactive | –
CCCCCCCOC(=O)c1ccccc1C(=O)OCCCCCCC | inactive | –
C=C(C)C(=O)OCC(F)(F)C(F)(F)C(F)(F)C(F)(F)C(F)(F)C(F)(F)C(F)(F)F | inactive | –
O[Si](c1ccccc1)(c1ccccc1)c1ccccc1 | inactive | –
Cc1cc(C)cc(O)c1 | inactive | –
CC(Cc1ccc(O)c(O)c1)C(C)Cc1ccc(O)c(O)c1 (stereo not given) | inactive | –
C=CC(F)(F)C(F)(F)C(F)(F)C(F)(F)C(F)(F)C(F)(F)C(F)(F)C(F)(F)F | inactive | –
CCCCCCS | inactive | –
Cc1ccc(S(=O)(=O)OCC(F)(F)C(F)(F)C(F)(F)C(F)(F)C(F)(F)C(F)F)cc1 | inactive | –
Nc1ccc(S(=O)(=O)Nc2nccs2)cc1 | inactive | –
c1ccc(B(c2ccccc2)c2ccccc2)cc1 | inactive | –
CNC(=S)NC | inactive | –
C=CC/C=C/C/C=C/C/C=C/C | inactive | –
OCCCC(F)(F)C(F)(F)C(F)(F)F | inactive | –
O=S(=O)(O)c1ccc2ccccc2c1 | inactive | –
FC(F)(F)C(F)(F)C(F)(F)C(F)(F)CCI | inactive | –
CCCCNc1ccccc1 | inactive | –
OCC(F)(F)C(F)(F)C(F)(F)C(F)(F)C(F)(F)C(F)(F)F | inactive | –

SMILES | outcome | AC50
O=S(=O)(O)C(F)(F)C(F)(F)C(F)(F)C(F)(F)C(F)(F)C(F)(F)C(F)(F)F | inactive | 163 µM (active)
COC(=O)CCC(F)(F)C(F)(F)C(F)(F)C(F)(F)F | inactive | –
CCCCC(CC)COP(=O)(O)OCC(CC)CCCC (stereo not given) | inactive | –
C1COCCN1 | inactive | –
CCN(CC)c1ccc2c(C)cc(=O)oc2c1 | inactive | –
CCCCOc1ccc(N)cc1 | inactive | –
CCc1c(Br)c(Br)c(Br)c(Br)c1Br | inactive | –
CC(C)(C)c1ccc(OC2CCCCC2O)cc1 (stereo not given) | inactive | –
CC(C)(C)C(=O)CC(=O)C(F)(F)C(F)(F)C(F)(F)F | inactive | –
CCCCCC=O | inactive | –
OCCCC(F)(F)C(F)(F)C(F)(F)C(F)(F)C(F)(F)C(F)(F)C(F)(F)F | inactive | 78.9 µM (active)
FC(F)(F)C(F)(F)CNCC(F)(F)C(F)(F)F | inactive | –
CCc1ccc(C(c2ccc(CC)cc2)C(Cl)Cl)cc1 | inactive | –
C=CC(=O)OCC(F)(F)C(F)(F)C(F)(F)C(F)(F)C(F)(F)C(F)(F)C(F)(F)F | inactive | –
O=S(=O)(OCCOC(F)(F)F)C(F)(F)F | inactive | –
C(=C(c1ccccc1)c1ccccc1)c1ccccc1 | inactive | –
Cc1cccc(N(C)C)c1 | inactive | –
Oc1ccc(Nc2ccccc2)cc1 | inactive | –
FC(F)(F)C(F)(F)C(F)(F)C(F)(F)C(F)(F)CCI | inactive | –
